Source: the supplement of paper PMC10849652
Targets with a hit are over-represented here; the source holds about 7,900 in all. About 0.6% of all pairs of compound and target were hits.

How the values were obtained:
Assay in all cases: log2 fold change, soluble protein after heating vs DMSO (PISA); higher = thermal stabilisation; K562 cells, 10 uM, 30 min; active = over 0.2 and 3.5 SD of the protein, either way, in both replicates (recomputed)
[1] = compound: CS(=O)(=O)c1ccc(-c2cnc(N)c(C(=O)Nc3ccccc3)n2)cc1
Procedure, shortened: (§1)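 K562 cells at 2×10^6 cells/mL were treated with 10 μM compound for 30 min. Aliquots were heated for 3 min across 48°C-58°C, pooled, and extracted in PBS with 0.5% NP-40 at 4°C; soluble protein was the supernatant after 21,000xg for 90 min. Soluble protein was quantified by TMTpro 16plex LC-MS/MS with channel sums equalised, and reported as log2 fold change in thermal stability against DMSO controls, with values from duplicates.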

[2] = compound: C[C@@H](Oc1cc(-c2cnn(C3CCNCC3)c2)cnc1N)c1c(Cl)ccc(F)c1Cl [crizotinib]
Procedure, shortened: as §1

[3] = compound: C[C@@H]1COCCN1C2=NC(=NC(=C2)C3(CC3)S(=O)(=O)C)C4=C5C=CNC5=CC=C4
Procedure, shortened: as §1

[4] = compound: C[C@H](C1=CC=C(C=C1)C(=O)NC2=C3C=CNC3=NC=C2)N
Procedure, shortened: as §1

[5] = compound: C[C@H](Nc1ncnc2nc[nH]c12)c1cc2cccc(Cl)c2c(=O)n1-c1ccccc1 [duvelisib]
Procedure, shortened: as §1

[6] = compound: Cc1cc(Nc2cc(CN3CCOCC3)c3nc(C)c(Cc4ccc(Cl)cc4F)n3n2)n[nH]1 [gandotinib]
Procedure, shortened: as §1

[7] = compound: Cc1cc(Nc2cc(N3CCN(C)CC3)nc(Sc3ccc(NC(=O)C4CC4)cc3)n2)n[nH]1 [tozasertib]
Procedure, shortened: as §1

[8] = compound: Cc1cc(SCc2sc(-c3ccc(C(F)(F)F)cc3)nc2C)ccc1OCC(=O)O
Procedure, shortened: as §1

[9] = compound: Cc1ccc(-n2nc(C(C)(C)C)cc2NC(=O)Nc2ccc(OCCN3CCOCC3)c3ccccc23)cc1 [doramapimod]
Procedure, shortened: as §1

[10] = compound: Cc1ccc(C(=O)N(CCCN)[C@@H](c2nc3cc(Cl)ccc3c(=O)n2Cc2ccccc2)C(C)C)cc1 [ispinesib]
Procedure, shortened: as §1

Measured: log2 fold change

GALC (UniProt P54803)
inactive: [1] 0.03 | [2] -0.023 | [3] 0.03 | [4] -0.012 | [5] -0.049 | [6] 0.008 | [7] 0.033 | [8] 0 | [9] -0.01 | [10] -0.135

HIP1 (UniProt O00291)
inactive: [1] 0.054 | [2] -0.131 | [3] 0.035 | [4] -0.002 | [5] 0.085 | [6] 0.029 | [7] -0.086 | [8] 0.027 | [9] 0 | [10] -0.033

HBA1 (UniProt P69905)
Chain of UniProt P69905 (P69905 whole entry, looked up): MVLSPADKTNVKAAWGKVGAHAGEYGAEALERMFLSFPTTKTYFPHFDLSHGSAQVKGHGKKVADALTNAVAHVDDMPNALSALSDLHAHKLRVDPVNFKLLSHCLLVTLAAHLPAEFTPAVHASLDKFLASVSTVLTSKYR
inactive: [1] 0.009 | [2] 0.097 | [3] 0.213 | [4] -0.058 | [5] 0.094 | [6] 0.025 | [7] 0.081 | [8] 0.004 | [9] 0 | [10] 0.24

GOLPH3 (UniProt Q9H4A6)
Chain of UniProt Q9H4A6 (Q9H4A6 whole entry, looked up): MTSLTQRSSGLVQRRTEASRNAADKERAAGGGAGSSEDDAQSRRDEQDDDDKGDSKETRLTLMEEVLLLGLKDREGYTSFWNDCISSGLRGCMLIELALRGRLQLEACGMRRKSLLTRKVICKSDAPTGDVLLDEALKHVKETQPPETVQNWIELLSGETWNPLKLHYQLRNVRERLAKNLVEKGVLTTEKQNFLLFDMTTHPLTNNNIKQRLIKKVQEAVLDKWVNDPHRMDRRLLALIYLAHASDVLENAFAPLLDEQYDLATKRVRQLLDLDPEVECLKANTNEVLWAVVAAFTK
active: [10] 0.379
inactive: [1] -0.028 | [2] 0.176 | [3] 0.006 | [4] -0.038 | [5] 0.047 | [6] -0.112 | [7] 0.024 | [8] 0.012 | [9] -0.011

GNPAT (UniProt O15228)
inactive: [1] 0.029 | [2] -0.071 | [3] 0.087 | [4] -0.088 | [5] 0.021 | [6] -0.076 | [7] -0.002 | [8] 0.06 | [9] 0.034 | [10] -0.006

HRC (UniProt P23327)
active: [3] -0.342
inactive: [1] 0.027 | [2] 0.096 | [4] 0.012 | [5] 0.062 | [6] 0.064 | [7] -0.053 | [8] -0.033 | [9] -0.033 | [10] 0.037

GGT7 (UniProt Q9UJ14)
inactive: [1] 0.035 | [2] 0.013 | [3] -0.128 | [4] 0.013 | [5] -0.045 | [6] -0.03 | [7] -0.049 | [8] -0.091 | [9] 0.023 | [10] -0.032

GLUL (UniProt P15104)
inactive: [1] -0.07 | [2] 0.008 | [4] 0.062 | [5] 0.035 | [6] -0.014 | [7] -0.014 | [8] -0.047 | [9] -0.126 | [10] 0.005
active: [3] -0.267

GNS (UniProt P15586)
inactive: [1] 0.001 | [2] -0.115 | [3] 0.046 | [4] -0.032 | [5] 0.016 | [6] 0.061 | [7] 0.014 | [8] -0.028 | [9] 0.016 | [10] -0.021

HK2 (UniProt P52789)
inactive: [1] -0.156 | [2] 0.082 | [3] 0.03 | [4] -0.014 | [5] 0.014 | [7] -0.028 | [8] 0.013 | [9] -0.026 | [10] 0.161
active: [6] -0.297

HDAC6 (UniProt Q9UBN7)
inactive: [1] -0.019 | [2] -0.057 | [3] -0.007 | [4] 0.066 | [5] 0.045 | [6] 0.079 | [7] -0.091 | [8] 0.062 | [9] 0.015 | [10] -0.027

GTF2A2 (UniProt P52657)
inactive: [1] 0.022 | [2] 0.11 | [3] 0.102 | [4] 0.015 | [5] 0.067 | [6] -0.005 | [7] 0.031 | [8] -0.076 | [9] -0.034 | [10] 0.023

HBQ1 (UniProt P09105)
inactive: [1] -0.017 | [2] 0.037 | [3] 0.065 | [4] -0.148 | [5] 0.129 | [6] -0.002 | [7] 0.015 | [8] -0.023 | [9] -0.003 | [10] 0.092

HMGCR isoform 3 (UniProt P04035)
inactive: [1] -0.259 | [2] 0.071 | [3] -0.234 | [4] -0.004 | [5] 0.003 | [6] 0.092 | [7] -0.088 | [8] -0.065 | [9] 0.025 | [10] 0.111

HMG20A (UniProt Q9NP66)
inactive: [1] -0.042 | [2] 0.07 | [3] -0.018 | [4] -0.199 | [5] 0 | [6] 0.104 | [7] -0.035 | [8] -0.087 | [9] 0.071 | [10] 0.352

GOLGB1 isoform 2 (UniProt Q14789)
Chain of UniProt Q14789 (Q14789 whole entry, looked up): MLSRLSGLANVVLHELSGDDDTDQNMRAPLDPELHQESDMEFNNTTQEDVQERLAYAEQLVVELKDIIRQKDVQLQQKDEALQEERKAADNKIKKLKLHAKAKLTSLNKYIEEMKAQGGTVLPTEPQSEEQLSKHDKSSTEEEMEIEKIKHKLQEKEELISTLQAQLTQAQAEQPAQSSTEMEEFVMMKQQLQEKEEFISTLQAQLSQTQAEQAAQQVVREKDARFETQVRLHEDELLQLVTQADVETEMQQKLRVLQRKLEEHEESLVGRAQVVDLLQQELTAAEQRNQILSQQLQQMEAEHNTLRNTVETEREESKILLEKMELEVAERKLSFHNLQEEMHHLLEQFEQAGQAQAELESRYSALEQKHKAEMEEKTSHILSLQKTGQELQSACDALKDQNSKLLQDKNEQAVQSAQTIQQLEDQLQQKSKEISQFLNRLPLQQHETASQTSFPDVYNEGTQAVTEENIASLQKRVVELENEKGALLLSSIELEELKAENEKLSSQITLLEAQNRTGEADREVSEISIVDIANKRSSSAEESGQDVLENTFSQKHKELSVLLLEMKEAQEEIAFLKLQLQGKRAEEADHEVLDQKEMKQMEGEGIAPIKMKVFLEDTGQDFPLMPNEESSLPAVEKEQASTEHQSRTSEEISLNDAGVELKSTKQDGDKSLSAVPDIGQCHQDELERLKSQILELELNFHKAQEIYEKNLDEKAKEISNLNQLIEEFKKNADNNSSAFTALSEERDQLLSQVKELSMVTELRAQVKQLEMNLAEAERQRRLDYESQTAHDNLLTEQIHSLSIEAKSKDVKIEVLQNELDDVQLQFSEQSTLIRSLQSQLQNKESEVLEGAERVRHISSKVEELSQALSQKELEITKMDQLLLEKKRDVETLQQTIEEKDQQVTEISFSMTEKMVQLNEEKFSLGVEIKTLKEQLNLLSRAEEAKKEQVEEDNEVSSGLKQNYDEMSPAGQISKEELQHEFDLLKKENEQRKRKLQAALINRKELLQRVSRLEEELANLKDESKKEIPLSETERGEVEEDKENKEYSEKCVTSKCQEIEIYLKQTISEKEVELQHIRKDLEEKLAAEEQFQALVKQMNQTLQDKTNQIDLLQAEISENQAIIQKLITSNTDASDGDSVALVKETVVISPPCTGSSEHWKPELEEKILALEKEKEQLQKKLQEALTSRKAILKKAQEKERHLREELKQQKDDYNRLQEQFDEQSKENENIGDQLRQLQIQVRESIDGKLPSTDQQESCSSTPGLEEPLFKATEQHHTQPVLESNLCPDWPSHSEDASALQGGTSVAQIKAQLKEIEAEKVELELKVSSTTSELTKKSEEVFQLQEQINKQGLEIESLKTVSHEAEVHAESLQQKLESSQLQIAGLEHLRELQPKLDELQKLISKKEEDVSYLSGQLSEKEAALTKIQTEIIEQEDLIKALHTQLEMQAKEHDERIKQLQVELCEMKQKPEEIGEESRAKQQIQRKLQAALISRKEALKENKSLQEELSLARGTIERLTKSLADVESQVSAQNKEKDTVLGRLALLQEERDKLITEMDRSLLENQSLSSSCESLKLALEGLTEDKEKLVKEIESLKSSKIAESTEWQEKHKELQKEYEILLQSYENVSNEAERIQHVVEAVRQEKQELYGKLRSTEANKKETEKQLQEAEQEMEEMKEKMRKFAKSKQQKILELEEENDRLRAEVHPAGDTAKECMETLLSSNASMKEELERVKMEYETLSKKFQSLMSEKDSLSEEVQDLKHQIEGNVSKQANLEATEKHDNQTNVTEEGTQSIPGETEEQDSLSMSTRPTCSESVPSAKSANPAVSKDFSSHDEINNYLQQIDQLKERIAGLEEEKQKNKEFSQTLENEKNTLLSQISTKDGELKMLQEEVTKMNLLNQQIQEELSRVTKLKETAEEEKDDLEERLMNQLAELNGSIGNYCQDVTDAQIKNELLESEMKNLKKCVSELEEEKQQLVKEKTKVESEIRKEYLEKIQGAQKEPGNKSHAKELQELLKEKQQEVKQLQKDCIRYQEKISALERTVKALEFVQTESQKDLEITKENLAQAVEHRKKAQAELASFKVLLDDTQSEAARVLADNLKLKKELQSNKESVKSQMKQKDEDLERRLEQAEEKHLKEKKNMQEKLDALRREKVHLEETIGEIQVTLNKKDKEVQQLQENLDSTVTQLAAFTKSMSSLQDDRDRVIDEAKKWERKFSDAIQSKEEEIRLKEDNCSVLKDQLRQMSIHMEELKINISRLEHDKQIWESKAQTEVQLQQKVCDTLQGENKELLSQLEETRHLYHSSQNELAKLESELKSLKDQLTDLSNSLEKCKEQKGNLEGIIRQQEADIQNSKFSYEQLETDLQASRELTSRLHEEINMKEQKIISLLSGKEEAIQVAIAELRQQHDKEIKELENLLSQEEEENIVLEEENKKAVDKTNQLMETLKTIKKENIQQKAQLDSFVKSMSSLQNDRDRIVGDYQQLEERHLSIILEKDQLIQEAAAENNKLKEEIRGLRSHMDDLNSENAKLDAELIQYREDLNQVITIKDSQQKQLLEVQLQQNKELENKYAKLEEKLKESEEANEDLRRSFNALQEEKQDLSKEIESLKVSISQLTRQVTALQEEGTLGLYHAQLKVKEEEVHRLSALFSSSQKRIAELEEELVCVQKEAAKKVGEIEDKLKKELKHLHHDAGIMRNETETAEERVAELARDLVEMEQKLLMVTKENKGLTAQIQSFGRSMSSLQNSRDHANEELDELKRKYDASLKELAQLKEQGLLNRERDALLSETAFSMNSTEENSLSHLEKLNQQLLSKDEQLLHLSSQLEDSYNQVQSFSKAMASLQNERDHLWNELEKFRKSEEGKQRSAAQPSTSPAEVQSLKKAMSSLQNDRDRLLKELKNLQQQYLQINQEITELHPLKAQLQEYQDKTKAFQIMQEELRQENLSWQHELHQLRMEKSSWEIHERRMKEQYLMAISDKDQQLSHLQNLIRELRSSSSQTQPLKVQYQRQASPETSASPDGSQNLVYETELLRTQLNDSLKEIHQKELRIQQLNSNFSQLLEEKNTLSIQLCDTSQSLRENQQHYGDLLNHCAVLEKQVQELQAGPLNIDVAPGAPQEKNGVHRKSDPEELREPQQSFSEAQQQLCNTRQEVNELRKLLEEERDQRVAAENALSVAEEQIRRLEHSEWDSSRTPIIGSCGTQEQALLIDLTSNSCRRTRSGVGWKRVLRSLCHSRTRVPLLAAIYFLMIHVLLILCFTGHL
inactive: [1] -0.135 | [2] -0.012 | [4] 0.19 | [5] 0.004 | [6] -0.031 | [7] 0.211 | [8] -0.025 | [9] 0.056 | [10] 0.012
active: [3] -0.314

GABARAPL1 isoform 2 (UniProt Q9H0R8)
Chain of UniProt Q9H0R8 (Q9H0R8 whole entry, looked up): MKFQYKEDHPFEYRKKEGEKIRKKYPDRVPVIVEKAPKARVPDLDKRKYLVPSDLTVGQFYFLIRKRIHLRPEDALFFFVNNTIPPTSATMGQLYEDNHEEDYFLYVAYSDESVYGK
inactive: [1] 0.105 | [3] 0.048 | [4] -0.045 | [5] 0.057 | [6] 0.078 | [7] -0.008 | [8] 0.026 | [9] -0.034
active: [2] -0.344 | [10] -0.315

H2AZ1 (UniProt P0C0S5)
Chain of UniProt P0C0S5 (P0C0S5 whole entry, looked up): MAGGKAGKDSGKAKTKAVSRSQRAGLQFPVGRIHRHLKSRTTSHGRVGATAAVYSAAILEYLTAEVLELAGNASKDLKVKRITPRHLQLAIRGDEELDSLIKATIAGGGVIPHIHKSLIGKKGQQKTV
inactive: [1] -0.027 | [2] -0.062 | [3] -0.47 | [4] 0.345 | [5] -0.09 | [6] -0.006 | [7] -0.146 | [8] -0.084 | [9] 0.178 | [10] -0.147

FEN1 (UniProt P39748)
Chain of UniProt P39748 (P39748 whole entry, looked up): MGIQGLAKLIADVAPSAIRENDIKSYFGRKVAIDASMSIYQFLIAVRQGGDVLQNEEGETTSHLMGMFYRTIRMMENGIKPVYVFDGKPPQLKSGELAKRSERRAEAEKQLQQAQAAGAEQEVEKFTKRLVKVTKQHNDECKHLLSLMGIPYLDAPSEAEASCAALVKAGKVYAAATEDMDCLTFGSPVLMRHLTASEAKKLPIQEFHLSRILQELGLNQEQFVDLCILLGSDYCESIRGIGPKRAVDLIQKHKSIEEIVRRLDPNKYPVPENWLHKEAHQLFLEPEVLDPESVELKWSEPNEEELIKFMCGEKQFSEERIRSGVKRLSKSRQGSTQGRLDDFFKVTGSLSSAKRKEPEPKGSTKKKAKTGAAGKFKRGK
active: [2] -0.488
inactive: [1] 0.018 | [3] 0.367 | [4] -0.018 | [5] 0.07 | [6] -0.162 | [7] -0.024 | [8] 0.177 | [9] -0.065 | [10] -0.126

FOXO3 (UniProt O43524)
Chain of UniProt O43524 (O43524 whole entry, looked up): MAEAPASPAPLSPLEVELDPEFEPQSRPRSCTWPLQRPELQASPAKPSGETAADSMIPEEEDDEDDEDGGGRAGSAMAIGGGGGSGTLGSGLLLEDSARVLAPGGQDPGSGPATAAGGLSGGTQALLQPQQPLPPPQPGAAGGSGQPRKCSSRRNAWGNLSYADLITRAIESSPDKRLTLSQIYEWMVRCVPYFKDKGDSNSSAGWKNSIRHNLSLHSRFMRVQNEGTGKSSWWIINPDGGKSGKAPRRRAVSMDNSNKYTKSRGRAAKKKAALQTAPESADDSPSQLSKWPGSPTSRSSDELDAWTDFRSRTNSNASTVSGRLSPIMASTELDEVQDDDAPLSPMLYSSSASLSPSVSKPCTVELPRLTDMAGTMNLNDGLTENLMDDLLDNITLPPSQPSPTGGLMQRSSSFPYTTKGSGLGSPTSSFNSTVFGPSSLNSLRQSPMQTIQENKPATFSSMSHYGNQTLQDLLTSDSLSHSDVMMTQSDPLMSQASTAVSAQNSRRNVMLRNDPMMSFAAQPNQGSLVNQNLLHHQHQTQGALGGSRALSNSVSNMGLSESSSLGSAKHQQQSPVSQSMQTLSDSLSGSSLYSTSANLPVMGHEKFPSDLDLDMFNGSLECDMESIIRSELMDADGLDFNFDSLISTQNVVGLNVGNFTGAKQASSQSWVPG
active: [2] -0.423
inactive: [1] -0.028 | [3] -0.444 | [4] 0.013 | [5] -0.354 | [6] -0.061 | [7] -0.095 | [8] 0.16 | [9] 0.005 | [10] -0.095

FKBP3 (UniProt Q00688)
inactive: [1] -0.02 | [2] 0.017 | [3] 0.074 | [4] -0.076 | [5] 0.016 | [6] -0.024 | [7] 0.004 | [8] -0.006 | [9] 0 | [10] 0.019

FNTB (UniProt P49356)
inactive: [1] 0.104 | [2] 0.054 | [3] -0.035 | [4] -0.137 | [5] 0.085 | [6] 0.169 | [7] -0.012 | [8] -0.043 | [9] -0.012 | [10] 0.109

HADHA (UniProt P40939)
inactive: [1] -0.058 | [2] 0.079 | [3] 0.068 | [4] -0.017 | [5] 0.201 | [6] 0.086 | [7] -0.154 | [8] 0.154 | [9] 0.176 | [10] 0.171

HAT1 (UniProt O14929)
inactive: [1] -0.011 | [2] 0.013 | [3] 0.007 | [4] -0.225 | [5] -0.031 | [6] 0.019 | [7] 0.024 | [8] 0.033 | [9] -0.04 | [10] 0.135

HNRNPC isoform 2 (UniProt P07910)
inactive: [1] -0.176 | [2] -0.061 | [3] -0.239 | [4] 0.532 | [5] -0.076 | [6] 0.197 | [7] 0.05 | [8] 0.125 | [9] 0.088 | [10] -0.35

FDXR isoform 7 (UniProt P22570)
inactive: [1] 0.038 | [2] -0.036 | [3] 0.117 | [4] -0.01 | [5] 0.11 | [6] -0.064 | [7] -0.105 | [8] 0.023 | [9] -0.013 | [10] -0.138

HEATR5B (UniProt Q9P2D3)
inactive: [1] 0.055 | [2] -0.058 | [3] -0.11 | [4] 0.103 | [5] -0.026 | [6] -0.039 | [7] -0.019 | [8] 0.036 | [9] -0.015 | [10] -0.021

FMC1 (UniProt Q96HJ9)
inactive: [1] 0.021 | [2] 0.195 | [3] -0.157 | [4] 0.082 | [5] -0.046 | [6] 0.024 | [7] -0.058 | [8] -0.018 | [9] -0.137 | [10] -0.314

HDAC1 (UniProt Q13547)
inactive: [1] 0.011 | [2] 0.084 | [3] 0.001 | [4] 0.115 | [5] 0.045 | [6] -0.02 | [7] -0.033 | [8] 0.06 | [9] -0.018 | [10] 0.038

FLNA (UniProt P21333)
inactive: [1] 0.014 | [2] -0.078 | [3] -0.01 | [4] 0.04 | [5] -0.014 | [6] -0.045 | [7] 0.108 | [8] 0.127 | [9] -0.013 | [10] -0.025

GLS isoform 3 (UniProt O94925)
inactive: [1] 0.038 | [2] 0.021 | [3] 0.256 | [4] -0.007 | [5] 0.077 | [6] -0.264 | [7] 0.014 | [8] 0.064 | [9] 0.023 | [10] 0.219

GNB2 (UniProt P62879)
inactive: [1] 0.084 | [2] 0.134 | [3] 0.024 | [4] -0.13 | [5] 0.046 | [6] -0.095 | [7] 0.017 | [8] 0 | [9] 0.009 | [10] 0.062
